In the supplement of paper PMC11732987, “Enantioselective OTUD7B fragment discovery through chemoproteomics screening and high-throughput optimisation” (Communications Chemistry, 2025):

How the values were obtained:
Assay in all cases: log2 ratio of Biotin-Ahx-Ub-VS probe labelling (fragment/DMSO); higher = less target engagement (more negative = stronger competition), active = hit call of the paper (q ≤ 0.05, log2 ratio ≤ -1)
Conditions in all cases: compound concentration: 200 uM; treatment time: 3 h
[1] = biological target: T1, USP19 (UniProt O94966)
T1 sequence (whole entry): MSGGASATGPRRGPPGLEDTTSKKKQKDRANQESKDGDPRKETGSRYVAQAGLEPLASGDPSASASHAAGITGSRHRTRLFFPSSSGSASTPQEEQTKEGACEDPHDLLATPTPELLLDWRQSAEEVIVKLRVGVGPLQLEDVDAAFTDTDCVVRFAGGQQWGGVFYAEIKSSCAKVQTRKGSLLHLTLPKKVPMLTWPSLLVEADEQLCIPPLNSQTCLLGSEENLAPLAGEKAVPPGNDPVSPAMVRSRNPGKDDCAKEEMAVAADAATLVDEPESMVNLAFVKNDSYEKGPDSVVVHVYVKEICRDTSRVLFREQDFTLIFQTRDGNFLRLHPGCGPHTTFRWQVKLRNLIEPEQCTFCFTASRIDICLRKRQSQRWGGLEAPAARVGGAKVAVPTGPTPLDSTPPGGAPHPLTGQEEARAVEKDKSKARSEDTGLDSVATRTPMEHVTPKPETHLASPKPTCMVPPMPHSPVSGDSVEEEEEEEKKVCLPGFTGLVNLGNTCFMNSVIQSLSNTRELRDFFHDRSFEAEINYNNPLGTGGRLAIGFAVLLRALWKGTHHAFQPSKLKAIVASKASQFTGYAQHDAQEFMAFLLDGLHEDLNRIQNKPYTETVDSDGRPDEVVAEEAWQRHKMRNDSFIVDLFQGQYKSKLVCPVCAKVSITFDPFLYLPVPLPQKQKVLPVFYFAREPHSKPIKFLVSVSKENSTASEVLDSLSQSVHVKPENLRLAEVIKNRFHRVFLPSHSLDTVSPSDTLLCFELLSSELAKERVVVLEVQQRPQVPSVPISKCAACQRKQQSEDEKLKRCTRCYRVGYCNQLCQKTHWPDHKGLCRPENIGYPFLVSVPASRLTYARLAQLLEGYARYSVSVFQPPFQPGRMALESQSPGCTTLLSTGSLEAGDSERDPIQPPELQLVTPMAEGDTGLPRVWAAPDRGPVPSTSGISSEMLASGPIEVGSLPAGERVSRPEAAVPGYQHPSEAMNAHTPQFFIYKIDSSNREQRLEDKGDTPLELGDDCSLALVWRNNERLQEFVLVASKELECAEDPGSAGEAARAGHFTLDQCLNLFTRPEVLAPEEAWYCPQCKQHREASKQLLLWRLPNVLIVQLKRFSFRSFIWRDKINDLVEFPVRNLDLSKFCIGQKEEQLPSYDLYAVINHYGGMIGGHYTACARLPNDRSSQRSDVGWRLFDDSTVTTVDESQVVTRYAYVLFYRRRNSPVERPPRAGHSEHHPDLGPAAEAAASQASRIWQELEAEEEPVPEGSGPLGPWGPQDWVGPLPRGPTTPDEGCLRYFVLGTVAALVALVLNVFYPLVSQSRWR
Method in brief: (§1)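 Global-median-normalised Spectronaut label-free quantities were compared by unpaired t-test, and values are average log2 ratios of fragment over vehicle. Only proteins with ≥2 unique peptides were used. HEK293T lysate (495 µg per sample) was treated in triplicate with fragment at 200 µM or vehicle for 3 h and then with Biotin-Ahx-Ub-VS at 0.5 µM final for 1 h. Labelled DUBs were then NeutrAvidin-enriched, digested with LysC and trypsin, and run by diaPASEF LC-MS/MS.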

[2] = biological target: T2, USP22 (UniProt Q9UPT9)
T2 sequence (whole entry): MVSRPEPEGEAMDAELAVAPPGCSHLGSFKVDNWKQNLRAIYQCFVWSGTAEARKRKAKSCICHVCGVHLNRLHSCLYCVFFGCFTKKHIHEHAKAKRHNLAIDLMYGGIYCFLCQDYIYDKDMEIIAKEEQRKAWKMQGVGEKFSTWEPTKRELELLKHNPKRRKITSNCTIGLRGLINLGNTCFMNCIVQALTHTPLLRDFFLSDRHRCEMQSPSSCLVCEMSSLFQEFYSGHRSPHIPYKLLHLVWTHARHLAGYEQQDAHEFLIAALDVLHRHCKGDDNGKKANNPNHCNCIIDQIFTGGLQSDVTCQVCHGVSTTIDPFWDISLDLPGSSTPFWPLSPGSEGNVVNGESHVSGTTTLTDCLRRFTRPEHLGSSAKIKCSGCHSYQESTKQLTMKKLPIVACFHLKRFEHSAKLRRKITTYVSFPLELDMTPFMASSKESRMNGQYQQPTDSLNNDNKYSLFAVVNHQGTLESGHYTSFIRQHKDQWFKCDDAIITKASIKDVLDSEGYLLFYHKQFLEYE
Method in brief: as §1

[3] = biological target: USP24 (UniProt Q9UPU5)
Sequence of USP24 (Q9UPU5 whole entry): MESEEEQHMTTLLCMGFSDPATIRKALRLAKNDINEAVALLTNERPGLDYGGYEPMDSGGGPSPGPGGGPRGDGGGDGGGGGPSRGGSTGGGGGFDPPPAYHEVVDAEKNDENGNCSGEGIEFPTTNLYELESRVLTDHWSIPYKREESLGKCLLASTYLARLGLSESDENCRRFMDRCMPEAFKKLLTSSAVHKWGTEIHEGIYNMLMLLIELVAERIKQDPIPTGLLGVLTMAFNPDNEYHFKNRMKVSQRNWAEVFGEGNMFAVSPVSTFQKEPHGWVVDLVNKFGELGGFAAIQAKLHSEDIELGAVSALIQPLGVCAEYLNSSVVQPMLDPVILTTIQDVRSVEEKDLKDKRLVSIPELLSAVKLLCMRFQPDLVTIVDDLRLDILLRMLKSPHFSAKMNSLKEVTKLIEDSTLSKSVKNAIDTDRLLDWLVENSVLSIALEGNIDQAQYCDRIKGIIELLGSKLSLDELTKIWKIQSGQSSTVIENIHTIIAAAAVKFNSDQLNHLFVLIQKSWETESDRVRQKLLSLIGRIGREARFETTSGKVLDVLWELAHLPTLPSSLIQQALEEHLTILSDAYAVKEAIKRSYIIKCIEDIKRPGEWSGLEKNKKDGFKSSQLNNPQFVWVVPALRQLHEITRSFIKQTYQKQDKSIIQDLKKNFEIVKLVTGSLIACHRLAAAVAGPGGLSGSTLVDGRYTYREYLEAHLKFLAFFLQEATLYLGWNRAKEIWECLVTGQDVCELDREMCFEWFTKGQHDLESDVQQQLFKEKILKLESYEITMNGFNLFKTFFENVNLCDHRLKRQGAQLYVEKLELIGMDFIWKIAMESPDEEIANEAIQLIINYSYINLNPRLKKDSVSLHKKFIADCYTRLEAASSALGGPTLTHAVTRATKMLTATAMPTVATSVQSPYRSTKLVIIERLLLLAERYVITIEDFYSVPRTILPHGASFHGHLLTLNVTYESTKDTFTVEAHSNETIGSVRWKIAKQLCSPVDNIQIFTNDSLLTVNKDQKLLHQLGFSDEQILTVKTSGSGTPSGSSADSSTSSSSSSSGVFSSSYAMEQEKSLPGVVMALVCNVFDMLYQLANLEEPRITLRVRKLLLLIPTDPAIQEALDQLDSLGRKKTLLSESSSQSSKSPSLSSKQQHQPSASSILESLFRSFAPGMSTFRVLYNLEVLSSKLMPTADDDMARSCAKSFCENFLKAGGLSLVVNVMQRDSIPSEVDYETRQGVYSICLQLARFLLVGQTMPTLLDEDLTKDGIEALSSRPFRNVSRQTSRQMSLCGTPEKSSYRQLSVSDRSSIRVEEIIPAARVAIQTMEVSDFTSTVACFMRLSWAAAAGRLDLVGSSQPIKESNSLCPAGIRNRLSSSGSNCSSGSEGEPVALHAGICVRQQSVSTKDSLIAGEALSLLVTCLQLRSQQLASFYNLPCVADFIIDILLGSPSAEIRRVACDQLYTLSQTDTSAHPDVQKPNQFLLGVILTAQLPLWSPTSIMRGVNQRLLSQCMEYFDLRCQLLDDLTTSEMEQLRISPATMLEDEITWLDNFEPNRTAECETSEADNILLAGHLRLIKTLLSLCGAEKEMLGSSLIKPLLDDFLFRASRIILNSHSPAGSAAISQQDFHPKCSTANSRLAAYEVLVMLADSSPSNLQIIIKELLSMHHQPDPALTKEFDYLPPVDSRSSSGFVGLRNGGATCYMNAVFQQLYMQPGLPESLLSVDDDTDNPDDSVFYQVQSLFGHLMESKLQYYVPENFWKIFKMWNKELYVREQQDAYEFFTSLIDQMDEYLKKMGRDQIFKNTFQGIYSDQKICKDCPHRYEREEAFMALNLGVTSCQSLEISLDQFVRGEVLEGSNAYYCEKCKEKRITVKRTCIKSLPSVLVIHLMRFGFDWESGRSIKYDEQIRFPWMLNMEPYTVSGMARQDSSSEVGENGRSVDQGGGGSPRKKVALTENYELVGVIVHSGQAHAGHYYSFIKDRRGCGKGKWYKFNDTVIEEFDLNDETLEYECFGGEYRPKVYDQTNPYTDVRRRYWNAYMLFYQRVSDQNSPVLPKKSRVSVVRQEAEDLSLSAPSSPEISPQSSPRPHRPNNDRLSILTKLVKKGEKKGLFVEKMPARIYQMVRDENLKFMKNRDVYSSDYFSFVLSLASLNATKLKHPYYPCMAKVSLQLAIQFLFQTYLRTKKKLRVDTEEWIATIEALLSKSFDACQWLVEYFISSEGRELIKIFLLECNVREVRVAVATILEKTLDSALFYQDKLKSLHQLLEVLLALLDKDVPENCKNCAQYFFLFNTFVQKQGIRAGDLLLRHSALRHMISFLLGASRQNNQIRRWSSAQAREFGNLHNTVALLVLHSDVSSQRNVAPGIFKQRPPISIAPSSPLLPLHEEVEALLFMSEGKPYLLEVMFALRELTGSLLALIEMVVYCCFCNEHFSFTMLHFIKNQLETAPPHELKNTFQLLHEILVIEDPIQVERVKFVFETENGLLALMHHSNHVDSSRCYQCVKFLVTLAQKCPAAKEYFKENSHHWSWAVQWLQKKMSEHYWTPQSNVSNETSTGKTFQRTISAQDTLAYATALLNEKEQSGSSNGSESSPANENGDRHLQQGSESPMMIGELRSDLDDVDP
Method in brief: as §1

[4] = biological target: T3, USP25 (UniProt Q9UHP3)
T3 sequence (whole entry): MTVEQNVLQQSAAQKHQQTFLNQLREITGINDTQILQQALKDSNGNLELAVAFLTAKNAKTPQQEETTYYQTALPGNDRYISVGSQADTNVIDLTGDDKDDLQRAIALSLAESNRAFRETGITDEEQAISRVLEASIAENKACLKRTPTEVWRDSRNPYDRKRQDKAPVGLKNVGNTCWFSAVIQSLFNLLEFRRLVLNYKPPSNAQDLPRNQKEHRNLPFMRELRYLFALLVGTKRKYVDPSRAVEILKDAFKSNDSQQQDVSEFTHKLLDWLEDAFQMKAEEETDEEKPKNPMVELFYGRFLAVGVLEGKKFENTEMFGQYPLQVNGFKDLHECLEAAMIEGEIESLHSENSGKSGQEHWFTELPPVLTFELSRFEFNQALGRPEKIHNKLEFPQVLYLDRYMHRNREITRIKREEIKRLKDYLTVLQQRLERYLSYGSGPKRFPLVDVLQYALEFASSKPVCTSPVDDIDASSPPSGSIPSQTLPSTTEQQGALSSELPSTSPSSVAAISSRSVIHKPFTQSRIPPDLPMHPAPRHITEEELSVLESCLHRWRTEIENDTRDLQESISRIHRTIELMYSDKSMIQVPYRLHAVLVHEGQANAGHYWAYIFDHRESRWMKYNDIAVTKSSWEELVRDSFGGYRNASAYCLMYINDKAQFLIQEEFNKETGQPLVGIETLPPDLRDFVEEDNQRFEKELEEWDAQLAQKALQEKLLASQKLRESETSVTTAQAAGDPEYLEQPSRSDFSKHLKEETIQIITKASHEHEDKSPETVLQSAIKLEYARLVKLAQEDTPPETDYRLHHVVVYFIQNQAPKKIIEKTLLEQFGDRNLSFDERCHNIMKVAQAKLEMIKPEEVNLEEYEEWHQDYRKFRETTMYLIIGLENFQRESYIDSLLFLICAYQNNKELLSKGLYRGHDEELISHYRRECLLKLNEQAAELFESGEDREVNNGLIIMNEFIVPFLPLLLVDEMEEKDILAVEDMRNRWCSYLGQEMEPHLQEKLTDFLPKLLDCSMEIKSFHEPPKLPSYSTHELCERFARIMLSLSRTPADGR
Method in brief: as §1

[5] = biological target: T4, USP28 (UniProt Q96RU2)
T4 sequence (whole entry): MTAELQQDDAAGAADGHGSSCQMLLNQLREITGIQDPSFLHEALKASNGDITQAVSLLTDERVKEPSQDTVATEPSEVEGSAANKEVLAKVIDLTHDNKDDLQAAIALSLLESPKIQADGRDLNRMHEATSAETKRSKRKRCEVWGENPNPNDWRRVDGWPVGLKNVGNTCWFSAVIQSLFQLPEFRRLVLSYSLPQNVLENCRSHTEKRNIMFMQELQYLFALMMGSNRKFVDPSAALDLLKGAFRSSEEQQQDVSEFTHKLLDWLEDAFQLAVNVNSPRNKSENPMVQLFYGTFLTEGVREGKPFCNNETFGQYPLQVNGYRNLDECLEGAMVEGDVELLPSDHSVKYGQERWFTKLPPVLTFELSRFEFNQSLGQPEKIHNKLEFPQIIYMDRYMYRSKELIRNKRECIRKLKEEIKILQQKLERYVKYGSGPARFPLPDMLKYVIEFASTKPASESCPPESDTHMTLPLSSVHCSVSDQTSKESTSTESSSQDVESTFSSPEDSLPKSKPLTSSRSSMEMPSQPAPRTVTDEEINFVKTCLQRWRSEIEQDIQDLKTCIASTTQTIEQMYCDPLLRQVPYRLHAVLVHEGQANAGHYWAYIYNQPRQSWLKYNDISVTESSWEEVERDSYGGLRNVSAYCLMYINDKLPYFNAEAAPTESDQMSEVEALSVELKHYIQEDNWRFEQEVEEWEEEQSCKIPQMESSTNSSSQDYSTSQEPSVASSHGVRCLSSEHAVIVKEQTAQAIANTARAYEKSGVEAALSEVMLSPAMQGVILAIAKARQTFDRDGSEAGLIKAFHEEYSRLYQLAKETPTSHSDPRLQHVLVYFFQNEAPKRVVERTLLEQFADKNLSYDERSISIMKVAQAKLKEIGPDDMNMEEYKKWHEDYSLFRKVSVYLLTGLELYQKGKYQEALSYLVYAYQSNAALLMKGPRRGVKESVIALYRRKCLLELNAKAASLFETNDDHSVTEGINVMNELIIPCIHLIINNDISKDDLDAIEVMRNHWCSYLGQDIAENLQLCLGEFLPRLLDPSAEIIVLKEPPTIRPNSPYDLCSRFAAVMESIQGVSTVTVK
Method in brief: as §1

Measured: log2 ratio of Biotin-Ahx-Ub-VS probe labelling

Cc1ccc(C)c(Oc2ccc(CNC(=O)CCl)cn2)c1.Cl
inactive: [1] -0.382 | [2] -0.856 | [3] -0.83 | [4] -0.627 | [5] -0.765
